From PubChem
HepG2 tox: counter-screen for TGF-b inhibitors: cytotoxicity in HepG2 cells; Potency, µM (doses to about 46.1 µM), without a hit: at the highest dose activity change, negative = cytotoxicity, hits mostly cytotoxic; HepG2 CAGA-GFP viability, ATP luminescence, 18 h; hit rate 0.76% among 410,000; AID 588856; note: potency is the fitted concentration of half-maximal effect
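CellTiter-Glo luminescence gave cytotoxicity after 18 hours at 37 degrees C. The cells were HepG2 CAGA-GFP in 1% FBS DMEM, stimulated with 500 pg/mL TGF-beta after compound addition. %Activity was normalised to no-cell wells (complete cell-killing) and DMSO (no toxicity), and curves were fitted and classified.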
TGFb inhibitor: TGF-b pathway inhibition. AID 588855. Potency, µM (top dose mostly 46.1 µM), without a hit: at the highest dose activity, negative = inhibition, usual class: inhibitors. HepG2 CAGA-GFP TGF-b/SMAD3 reporter, GFP fluorescence, 18 h; TGF-beta stimulated, 500 pg/mL final. hit rate 1.2% among 410,000; note: potency is the fitted concentration of half-maximal effect; % is set by controls: 0 for no effect and ±100 for the full control effect; nearly all actives have a fitted effect of over 65% in size
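Read-out: total well GFP (ex488/em500-530) summed from mean per-cell fluorescence. Cells: HEPG2 CAGA-GFP, 1% FBS DMEM, 18 h at 37 degrees C with 500 pg/mL final TGF-beta. Unstimulated wells served as the full-inhibition control; stimulated DMSO wells = 0%.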
DT40 TDP1 CPT: DT40-hTDP1 cell growth loss with CPT | chicken DT40 Tdp1-/-;hTDP1 cells + 20 nM CPT, ATP luminescence, 48 h | Potency, µM (highest dose often 46.2 µM), for the others: at the highest dose activity change, negative = growth inhibition, hits mostly inhibitors | hit rate 12% among 420,000 | AID 686979; note: potency is the fitted concentration of half-maximal effect; % is set by controls: 0 for no effect and ±100 for the full control effect; nearly all actives have a fitted effect of over 55% in size
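Chicken DT40 Tdp1-/- cells stably complemented with human TDP1 were seeded at 400 cells/well in medium containing 20 nM camptothecin, exposed to pin-transferred compounds, and grown at 37 °C for at least 48 hr. Viability was read as ATP luminescence.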
DT40 TDP1 no CPT: qHTS for Inhibitors of human tyrosyl-DNA phosphodiesterase 1 (TDP1): qHTS in cells in absence of CPT; DT40 Tdp1-/- hTDP1 cells, no CPT, ATP luminescence, 48 h; hit rate 15% among 420,000; Potency, µM (titrated, usually from 46.2 µM), for the others: top-dose activity change, negative = growth inhibition, most hits filed as inhibitors; note: potency is the fitted concentration of half-maximal effect; % is set by controls: 0 for no effect and ±100 for the full control effect; nearly all actives have a fitted effect of over 55% in size
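Chicken DT40 Tdp1-/- cells complemented with human TDP1, screened without camptothecin (DMSO vehicle only), 400 cells/well. Compounds pin-transferred, cells incubated at 37 °C for at least 48 hr. Growth read as ATP-dependent luminescence (CellTiter-Glo, 30 min at RT).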
IL-1B inflam inh: inflammasome signaling inhibition, IL-1 beta readout; activity change, % at 57.5 µM; AID 743279; hit rate 4.7% among 360,000; THP-1 LPS/ATP IL-1B secretion, AlphaLISA, 16 h; hits give low values; in the data active = activity change below about -50%; inconclusive = mostly about -30% to -49%; note: % is set by controls: 0 for no effect and ±100 for the full control effect
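Secreted IL-1B measured by AlphaLISA bead assay after 16 h compound exposure of THP-1 cells; compounds (final up to 57.5 uM) added 1 h before LPS (250 ng/mL) and ATP (1.25 mM) stimulation; lower signal means less secretion.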
S-ASM inh: human S-ASM enzyme inhibition. P17405. placental ASM, HMU-PC fluorogenic substrate, 60 min. Potency, µM (doses to about 57.5 µM), for the others: at the highest dose activity change, negative = inhibition, actives largely listed as inhibitors. hit rate 0.006% among 340,000. AID 504937; note: potency is the fitted concentration of half-maximal effect
Target sequence (P17405 47-631 limits assumed): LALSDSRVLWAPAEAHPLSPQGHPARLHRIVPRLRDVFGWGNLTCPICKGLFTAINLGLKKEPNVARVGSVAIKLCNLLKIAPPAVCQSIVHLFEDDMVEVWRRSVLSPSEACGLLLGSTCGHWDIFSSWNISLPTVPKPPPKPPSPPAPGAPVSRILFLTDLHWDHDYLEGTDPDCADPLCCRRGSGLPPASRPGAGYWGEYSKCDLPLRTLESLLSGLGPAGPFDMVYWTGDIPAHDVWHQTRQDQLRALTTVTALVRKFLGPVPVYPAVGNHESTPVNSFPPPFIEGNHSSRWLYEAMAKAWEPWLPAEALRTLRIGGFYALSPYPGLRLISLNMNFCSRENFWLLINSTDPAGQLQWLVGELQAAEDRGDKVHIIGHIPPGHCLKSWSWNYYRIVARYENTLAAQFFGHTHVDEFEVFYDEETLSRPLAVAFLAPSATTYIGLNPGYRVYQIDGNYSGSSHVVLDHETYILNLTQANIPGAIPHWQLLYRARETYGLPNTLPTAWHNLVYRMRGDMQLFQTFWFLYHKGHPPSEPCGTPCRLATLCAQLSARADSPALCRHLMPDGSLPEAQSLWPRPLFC
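Human placenta-derived ASM enzyme was preincubated with compound for 10 minutes at room temperature, then given fluorogenic substrate HMU-PC0 (9 uM final) for 60 minutes at 37 °C; a pH 10 stop preceded fluorescence reading at Ex 386/Em 447 nm.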
Numbers without * were called inactive; i = inactive; ? = inconclusive; . = not tested or not shown. The list is not random: actives were taken first. Their share in the collection is about 19%. Unless noted, calls come from the whole dose curve; as a rule, active = well fitted curve in the direction sought with a large enough effect; inconclusive = small, poorly fitted or top-dose-only effect, or another doubt; inactive = no such curve, though single readings can be large; an effect the other way counts as inactive or inconclusive.

SMILES	HepG2 tox	TGFb inhibitor	DT40 TDP1 CPT	DT40 TDP1 no CPT	IL-1B inflam inh	S-ASM inh
CN(CC(=O)Nc1cc(S(=O)(=O)N2CCCCCC2)ccc1Cl)Cc1ccc2c(c1)OCO2	-17%	-15%	16µM*	?	52	7%
CC(OC(=O)c1ccc(S(=O)(=O)NCc2ccco2)cc1)C(=O)Nc1ccccc1 (centres undefined)	-20%	-13%	?	-28%	-7	-5%
CCOC(=O)c1ccccc1NC(=O)N(Cc1ccco1)C1CCN(C(C)=O)CC1	-32%	-13%	?	?	.	.
COc1ccc(/C=C2\CCCC3C2=NN(C(=O)CSc2ncn[nH]2)C3c2ccc(OC)cc2)cc1 (centres undefined)	4%	?	18µM*	23µM*	-85*	-17%
Cc1ccccc1OCCn1c(=N)n(C(C)C)c2ccccc21	-87%	?	8.2µM*	6.5µM*	.	.
O=C(N[C@@H](Cc1c[nH]c2ccccc12)C(=O)O)C1CCN(S(=O)(=O)c2cccs2)CC1	-4%	-1%	-4%	18%	7	0%
Cn1c(C(=O)O)c(C=O)c2ccccc21	-4%	2%	-8%	16%	-70*	4%
NC(=S)N/N=C/C=C/c1ccccc1	0%	0%	5.8µM*	5.8µM*	-23	1%
O=C1CC(C(=O)N2CCC(N3CCC(C(=O)NC4CC4)CC3)CC2)c2ccccc21 (centres undefined)	15%	1%	-1%	-8%	16	15%
CCOC(=O)C1=C(C)C(c2cccc(Oc3ccccc3)c2)NC(=S)N1 (centres undefined)	-4%	?	?	?	-74*	-2%
COC(=O)[C@]1(CC(C)C)N[C@H](c2ccc(-c3ccc(OC)cc3)cc2)[C@@H]2C(=O)N(C)C(=O)[C@@H]21	-10%	1%	?	16µM*	-1	-16%
Cc1cccn2c(Nc3ccccc3)c(-c3ccc(N4CCOCC4)cc3)nc12	18%	26%	?	5.8µM*	.	.
Cc1cn2c(=O)cc(COC(=O)c3cccc(NC(=O)COc4ccccc4Cl)c3)nc2s1	2%	14%	?	?	.	.
COCCn1c(=O)cnc2cnc(Nc3ccccc3)nc21	.	.	9.2µM*	15µM*	.	.
Cc1ccc(-c2nc(-c3ccccn3)sc2CC(=O)O)cc1	1%	1%	4%	19%	2	0%
CCN(CC)S(=O)(=O)c1cc(NC(=O)c2ccc3c(c2)NC(=O)C(C)S3)ccc1C (centres undefined)	-36%	?	21µM*	21µM*	-58*	-13%
CC(=O)Nc1ccc(NC(=O)C2(C)Cc3c(-c4cccc(NC(C)=O)c4)ccnc3O2)cc1 (centres undefined)	0%	6%	13%	12%	-3	.
CC(=O)c1ccc(S(=O)(=O)N(C)CCCC(=O)N(C)Cc2c(F)cccc2Cl)cc1	-3%	-16%	?	?	-2	-2%
CCn1c(SCC(=O)N2CCCCCC2)nc2c([nH]c3ccccc32)c1=O	0%	8%	-18%	-11%	i	1%
COc1ncnc2c1ncn2CCCNC1CCN(Cc2ccccc2)CC1	-15%	6%	6%	?	?	.
CC(=O)c1c(C)[nH]c(C(=O)CSc2ncnc3sc(-c4ccccc4)cc23)c1C	-8%	-12%	9.2µM*	?	50	2%
Cc1ccc2nc(SCC(=O)c3ccc(O)cc3O)[nH]c2c1	-17%	-4%	-16%	?	79	-3%
O=C(NCc1ccco1)C1CC(c2cc(C(F)(F)F)cc(C(F)(F)F)c2)=NO1 (centres undefined)	1%	-28%	2.6µM*	2.3µM*	70	-2%
CCc1ccc(N2C(=O)c3sc4nnc(-c5ccccc5)c(=O)n4c3C2=O)cc1	6%	-5%	12µM*	13µM*	38	-10%
CCOc1ccc(CCNC(c2cccc(Cl)c2)c2nnc(-c3ccccc3)o2)cc1OCC (centres undefined)	-28%	?	16µM*	26µM*	.	.
SMILES	HepG2 tox	TGFb inhibitor	DT40 TDP1 CPT	DT40 TDP1 no CPT	IL-1B inflam inh	S-ASM inh
O=C(NC(c1ccc(Cl)cc1)c1cccnc1)C1CCN(CCOc2ccc(Cl)cc2Cl)CC1 (centres undefined)	-87%	?	?	?	0	.
COc1ccccc1N1CCN(C(=O)c2nn(C)c3c2CS(=O)(=O)c2ccccc2-3)CC1	1%	4%	?	?	2	2%
CN(CC(=O)Nc1ccc(Cl)cc1)C(=O)c1ccc(S(=O)(=O)Nc2ccccc2)cc1	-34%	-38%	?	?	?	-4%
Cc1ccc(Cl)cc1-c1cc(C(=O)NCc2ccc(C(F)(F)F)cc2)[nH]n1	-27%	?	21µM*	16µM*	0	.
Clc1ccc(CNc2ncnc3nc[nH]c23)cc1	-2%	11%	?	?	.	.
COc1ccccc1NS(=O)(=O)c1cc(NC(=O)CNC(=O)c2ccccc2)ccc1C	1%	-25%	-25%	-21%	0	-5%
Cc1ccc(Nc2nc(-c3ccc(S(=O)(=O)N4CCCC4)cc3)cs2)cc1C	-7%	-12%	?	21µM*	?	20%
COc1ccc(Nc2nc(-c3cccc([N+](=O)[O-])c3)nc3ccccc23)c(OC)c1	3%	8%	?	18µM*	15	-2%
NCCCNCCCCNC(=O)C(O)NC(=O)CCCCCCN=C(N)N (centres undefined)	.	.	1.2µM*	1.2µM*	.	.
O=C(Nc1ccc(Cc2ccncc2)cc1)c1cc([N+](=O)[O-])ccc1N1CCOCC1	-12%	-18%	?	?	6	-2%
COC(=O)[C@]1(CC(C)C)N[C@H](c2ccc(-c3ccc(F)cc3)cc2)[C@@H]2C(=O)N(C)C(=O)[C@@H]21	-21%	0%	18µM*	?	-23	-10%
COc1ccc(C2CC(c3ccccc3)=NN2C(=O)COC(=O)c2cccc(O)c2)cc1 (centres undefined)	0%	?	?	?	-21	-20%
CC(C)c1ccc(S(=O)(=O)NCCCN2CCOCC2)cc1	26%	18%	-22%	?	4	.
Cc1ccc(C(=O)COC(=O)c2cc(Cl)nc3ccccc23)cc1C	1%	-20%	-7%	-17%	14	-7%
C=CCNC(=S)NN=C1CCCCCCC1	-29%	?	16µM*	26µM*	13	-1%
Fc1ccc(-n2cc(CNCCc3ccccn3)c(-c3ccccc3Cl)n2)cc1	4%	8%	9.2µM*	7.3µM*	-74*	-1%
COc1ccc2ncc3c(-c4ccc(C)c(C)c4)nn(CC(=O)Nc4ccccc4)c3c2c1	4%	23%	15µM*	18µM*	.	.
